This passage reports sensor-assay potency score (higher = more potent) results from the OligoGym collection.
Further: reference of the scale not given here.

In this assay the target is CACNA2D4. Put plainly: pooled miR-30 sensor sort-seq; sequence = guide strand. The settings on record: shRNA.
The sequence TTTGACTTCTGTCGCCTCCTGC registered a sensor-assay potency score (higher = more potent) of -0.115.
To TTTATACCTGGATAGATCCTGA belongs -0.0984.
TAATAGTCGAACACCAGGGATT came in with a sensor-assay potency score (higher = more potent) of -1.39.
Sequence TTGTAATAGTCGAACACCAGGG gave a sensor-assay potency score (higher = more potent) of -0.554.
The same measure for TCAGGTGTCAGGAACTTCCTGT: 0.631; for TTGGAGATCAGAATGAACCCGT: 0.657; for TCGATTGTCTCGGTCCGCCTGG: -0.412.
TCTGTGATGCAGTAGATCCAGT: the sensor-assay potency score (higher = more potent) was -0.578.
Sequence TTGTTGTCGATGACGAAGCAGT showed a sensor-assay potency score (higher = more potent) of -0.871.
In turn, TTATACTTCTCAAACACCGGCT yielded a sensor-assay potency score (higher = more potent) of -0.014.
Consider TTCCAGAGGAATCTTGGCCTGT, for which the sensor-assay potency score (higher = more potent) came out at 0.14.
To TATACTTCTCAAACACCGGCTC belongs -0.108.
